Source: PubChem
In the library only some 3.5% were active in any assay of this set; here they are far more common.
MITF inh – inhibitors of human MITF; O75030; AlphaScreen MITF homodimerization, bead proximity signal; inhibition, % at 2.6 µM; 650,000 compounds, 0.91% hits; AID 1259374; in the data active = inhibition above about 50%;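 note: 0% = vehicle wells with protein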
Target sequence (O75030 whole entry, looked up): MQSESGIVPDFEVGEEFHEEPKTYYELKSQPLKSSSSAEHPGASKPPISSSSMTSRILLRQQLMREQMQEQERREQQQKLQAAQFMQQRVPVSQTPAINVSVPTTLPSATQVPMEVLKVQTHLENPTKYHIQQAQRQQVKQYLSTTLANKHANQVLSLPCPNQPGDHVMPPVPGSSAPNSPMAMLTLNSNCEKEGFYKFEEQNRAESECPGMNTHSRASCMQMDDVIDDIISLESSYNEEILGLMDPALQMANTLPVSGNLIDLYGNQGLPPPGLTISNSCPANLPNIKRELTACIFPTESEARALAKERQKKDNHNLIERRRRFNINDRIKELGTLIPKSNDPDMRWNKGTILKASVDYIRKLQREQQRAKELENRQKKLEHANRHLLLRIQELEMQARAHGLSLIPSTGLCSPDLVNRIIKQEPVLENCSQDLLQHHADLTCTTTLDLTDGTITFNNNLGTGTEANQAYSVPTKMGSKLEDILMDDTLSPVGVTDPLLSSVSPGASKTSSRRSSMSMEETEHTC
GPR151 ag – activators of human GPR151; Q8TDV0; PathHunter beta-arrestin GPR151 cells, luminescence; activation, % at 11.2 µM; 650,000 compounds, 1% hits; in the data active = activation above about 4.9%;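 note: 0% = median of compound wells and 100% = cells with positive control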
FBW7 act – human FBW7 E3 ligase activation, primary screen; Q969H0; AlphaScreen FBW7–phospho-cyclin E peptide binding, activator screen; normalized activity (activation), % at 26.1 µM; 650,000 compounds, 0.13% hits; in the data active = normalized activity above about 1.9%;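 note: purified mutant Fbw7 with reduced substrate affinity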
TEAD-YAP block – TEAD-YAP interaction inhibition. HEK-TIYL cells, TEAD-Gal4/YAP UAS-luciferase luminescence. inhibition, % at 9.12 µM. 640,000 compounds, 1.4% hits; in the data active = inhibition above about 32%;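 note: 0% = median of test compound wells and 100% = reference inhibitor wells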
* hit, by the source's call.

SMILES | MITF inh | GPR151 ag | FBW7 act | TEAD-YAP block
O=C(NCC12CC3CC(CC(C3)C1)C2)c1ccccc1 | -5 | 1 | 0 | -6
FC(F)(F)c1cccc(CNc2nc(Nc3ccncc3)nc3c2ncn3-c2ccsc2)c1 | 2 | 1 | 0 | -4
Cc1cc(C)n2nc(C(=O)Nc3ccc(C(F)(F)F)cc3)nc2n1 | -5 | -1 | 0 | -19
COc1cnnc(NS(=O)(=O)c2ccc(Nc3ncc([N+](=O)[O-])cc3[N+](=O)[O-])cc2)c1 | -5 | 1 | 0 | 0
COc1cc([N+](=O)[O-])cc(/C=N/NC(=O)c2ccncc2)c1O | 83* | -1 | -1 | 5
COc1ccc(/C=C/C(=O)Nc2ccccc2F)cc1 | 10 | -11 | 0 | 80*
CCCNc1nc(-c2ccc(OC)cc2)nc2c1ncn2-c1ccccc1 | 9 | 0 | 0 | -3
COC(=O)c1ccc(-c2nc3cc(NC(C)=O)c(N)cc3o2)cc1 | 5 | -1 | 0 | -1
CCOC(=O)c1[nH]c(C)c(C(=O)c2ccccc2)c1C | 7 | 2 | 0 | 48*
Cc1ccc(S(=O)(=O)N2CCCc3ccccc32)cc1C | 2 | 0 | 0 | 2
CCC(C(=O)N1CCC(C)CC1)c1ccccc1 (configuration not stated) | 1 | 0 | 0 | -13
COc1ccc(C2CC(=O)C3=C(C2)Nc2ccccc2N(C(=O)c2cccs2)C3c2cccc(F)c2)cc1 (configuration not stated) | 11 | 2 | 0 | -9
CCOc1cc(N2CCOCC2)c(OCC)cc1NC(=O)c1cc(Cl)c(Cl)cc1C(=O)O | 70* | -1 | 0 | 18
COc1ccc(CC(=O)Nc2ncc3ccc(-c4cn[nH]c4)cc3c2Cl)cc1 | 14 | 1 | 1 | 40*
COc1cc(CN2CCN(Cc3cccc(Cl)c3)CC2)cc2c1OCO2 | 49 | -1 | 0 | -7
CC(=O)N1c2ccccc2NC2=C(C(=O)CCC2)C1c1ccccc1 (configuration not stated) | 2 | -1 | 0 | 37*
Cc1ccc(C(=O)Nc2ccc(O)c(-c3nc4ccccc4s3)c2)cc1 | 5 | 0 | 0 | 10
COC(=O)c1cccc(NC(=O)CSc2ncccn2)c1 | -10 | -1 | 0 | -4
O=C(CSc1nnc(CNC(=O)c2ccco2)n1-c1ccc([N+](=O)[O-])cc1)Nc1cc(C(F)(F)F)ccc1Cl | 4 | 0 | 0 | -7
CCOC(=O)c1sc(NC(=O)c2cc(C)no2)c(C(=O)OCC)c1C | 19 | 0 | 2 | -28
COc1ccc(/C=N\Nc2ncccc2[N+](=O)[O-])c(OC)c1 | 2 | -7 | 0 | 41*
COc1ccc(CCNC(=O)C(=O)NCc2ccco2)cc1 | 13 | 1 | 1 | 34*
O=c1c(-c2ccc3c(c2)OCCCO3)coc2cc(O)cc(O)c12 | 6 | -1 | 0 | 66*
CNC(=O)c1ccccc1Nc1ccnc(Nc2ccccn2)c1 | 5 | 0 | -1 | 76*
Cc1cc(-c2nc3ccccc3s2)ccc1N | 3 | -8 | 0 | 81*
SMILES | MITF inh | GPR151 ag | FBW7 act | TEAD-YAP block
Fc1ccccc1-c1cnn2c(N3CCOCC3)ccnc12 | -66 | -5 | 0 | 64*
CCCNC(=O)c1cccc(N2CCCC(C(=O)N(CC)CC)C2)c1 (configuration not stated) | 7 | -2 | 0 | -4
Cc1ccc(C(=O)N2CCN3C(=O)[C@H](C)N(C)C(=O)[C@H]3C2)cc1 | 5 | 2 | 0 | -5
c1ccc(-n2cnc3c(NCCN4CCOCC4)nc(NCCN4CCOCC4)nc32)cc1 | 7 | -1 | 0 | 6
COc1ccc(C(=O)c2cc([N+](=O)[O-])ccc2N2CCN(C)CC2)cc1 | 15 | -1 | 1 | 49*
O=[N+]([O-])c1ccc(Oc2ccc(S(=O)(=O)Nc3ccc4c(c3)OCCO4)cc2)cc1 | -16 | 1 | 0 | 43*
